Molecules are shown by their SMILES. Records with an inconclusive call do not appear. Entries that show only a call come without a potency. Calls of active or inactive are those of the source. Calls follow the shape of the dose curve; as a rule, active = well fitted inhibition curve with a large enough effect; inconclusive = small, poorly fitted or top-dose-only effect; inactive = flat fitted curve, though single readings scatter.
Potency is read from the fitted curve at half-maximal effect.

In the experiment the target is Ubiquitin carboxyl-terminal hydrolase 1 (Homo sapiens) (UniProt O94782). As to the kind of experiment: Inhibitors of USP1/UAF1: Pilot qHTS (AID 504865). Also: nearly all actives have a fitted effect of over 35% in size. The conditions noted are these: purified USP1/UAF1, Ub-rhodamine cleavage fluorescence; series mostly up to 114 µM. Summed up: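 In 50mM HEPES pH 7.8 containing 0.5mM EDTA, 1mM TCEP, 0.1 mg/ml BSA and 0.01% Tween-20, 1nM USP1/UAF1 is exposed to compound for 15 min, then Ub-Rho (150nM final) is added and fluorescence is read over time.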
Ubiquitin carboxyl-terminal hydrolase 1 (Homo sapiens), sequence (O94782 whole entry, looked up): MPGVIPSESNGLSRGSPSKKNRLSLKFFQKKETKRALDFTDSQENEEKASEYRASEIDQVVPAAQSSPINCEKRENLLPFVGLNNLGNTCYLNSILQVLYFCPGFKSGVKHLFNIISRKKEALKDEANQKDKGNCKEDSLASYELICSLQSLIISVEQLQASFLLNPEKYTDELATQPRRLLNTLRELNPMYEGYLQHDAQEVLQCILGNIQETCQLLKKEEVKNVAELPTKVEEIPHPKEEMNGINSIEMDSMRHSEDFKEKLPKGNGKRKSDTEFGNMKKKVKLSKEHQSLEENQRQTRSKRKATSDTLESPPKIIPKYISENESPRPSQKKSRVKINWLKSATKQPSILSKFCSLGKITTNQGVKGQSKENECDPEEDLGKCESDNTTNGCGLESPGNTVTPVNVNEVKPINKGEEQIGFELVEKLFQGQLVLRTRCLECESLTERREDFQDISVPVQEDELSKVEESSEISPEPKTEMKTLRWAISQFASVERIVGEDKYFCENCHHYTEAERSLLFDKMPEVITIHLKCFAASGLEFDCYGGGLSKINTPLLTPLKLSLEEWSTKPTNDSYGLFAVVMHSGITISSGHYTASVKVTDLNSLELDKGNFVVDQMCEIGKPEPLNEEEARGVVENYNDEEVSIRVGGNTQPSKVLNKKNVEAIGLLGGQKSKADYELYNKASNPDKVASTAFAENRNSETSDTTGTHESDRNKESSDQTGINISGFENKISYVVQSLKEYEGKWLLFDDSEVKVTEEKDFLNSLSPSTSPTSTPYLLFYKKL
(In general: In qHTS, concentration-response curves come from the screen itself.)
As to `O=C(O)CCC/C=C\C[C@@H]1[C@@H](/C=C/[C@@H](O)COc2cccc(C(F)(F)F)c2)[C@H](O)C[C@@H]1O`, the Potency entry was “inactive”.

For the compound `CCCCCCCCCCCC(=O)N(CCO)CCO`, the Potency entry is “inactive”.

On to `F[Si-2](F)(F)(F)(F)F`, for which the Potency entry is “inactive”.

Turning to `O=C1c2ccccc2C(=O)C1c1ccc(F)cc1`, the Potency result was “inactive”.

In the case of `OC1OC[C@@H](O)[C@H](O)[C@@H]1O` (stereo not given in full), the Potency entry was “inactive”.

As to `CCCCCCCCCCCCCCCCCCCCCC(=O)Nc1ccn([C@@H]2O[C@H](CO)[C@@H](O)[C@@H]2O)c(=O)n1`, the Potency result was “inactive”.

As for `CN(C)c1ccc(C(=C2C=CC(=[N+](C)C)C=C2)c2c(O)c(S(=O)(=O)[O-])cc3cc(S(=O)(=O)O)ccc23)cc1`, the Potency is 56.2 µM (active).

On to `CCCC(CCC)C(=O)OC1C[C@H]2CC[C@@H](C1)[N+]2(C)C` (stereo not given in full), for which the Potency entry is “inactive”.

Turning to `O=P(O)(O)OP(=O)(O)O`, the Potency result was “inactive”.

As to `C[C@H](CCCC(C)(C)O)[C@H]1CC[C@H]2[C@@H]3CC=C4C[C@@H](O)CC[C@]4(C)[C@H]3CC[C@]12C`, the Potency entry is “inactive”.

For `CCCOc1cc(N)ccc1C(=O)OCCN(CC)CC`, the Potency result is “inactive”.

In the case of `O=C1CCC(c2ccccc2)(C2CCN(Cc3ccccc3)CC2)C(=O)N1` (stereo not given), the Potency result was “inactive”.

On to `O=C(O)[C@H]1CN(C/C=C/P(=O)(O)O)CCN1`, for which the Potency entry is “inactive”.

Regarding `NC(=S)NS(=O)(=O)c1ccc(N)cc1`, the Potency result was “inactive”.

Take `O=S(=O)(O)CCCS(=O)(=O)O`: the Potency result is “inactive”.

On to `CCN(CC)CCC(=O)N1c2ccccc2Sc2ccc(Cl)cc21`, for which the Potency entry was “inactive”.

As for `FC(F)(F)C(F)(F)C(F)(F)C(F)(F)C(F)(F)F`, the Potency result was “inactive”.

Take `Oc1cc(O)cc(O)c1`: the Potency entry is “inactive”.

Take `CCN(CC)CCOc1ccc2nc(N(C)C)sc2c1`: the Potency entry is “inactive”.

With `CN1CCc2c(c3ccccc3n2Cc2ccccc2)C1`, the Potency result is “inactive”.

With `CN=C1C=CC(=C(c2ccc(N(C)C)cc2)c2ccc(N(C)C)cc2)C=C1`, the Potency is 20 µM (active).

As to `O=C(O)CC/C=C\CC[C@@H]1[C@@H](N2CCCCC2)[C@@H](O)C[C@@H]1OCc1ccc(-c2ccccc2)cc1`, the Potency entry is “inactive”.

Take `COc1cc(C)c(/C=C/C(C)=C/C=C/C(C)=C/C(=O)O)c(C)c1C`: the Potency is 50.1 µM (active).

As for `COc1ccccc1N1CCN(CCCC(=O)c2ccc(F)cc2)CC1`, the Potency entry is “inactive”.

With `CCOc1ccc(S(=O)(=O)O)c2cccnc12`, the Potency entry was “inactive”.

For `C[C@]12CCC(=O)C[C@@H]1CC[C@@H]1[C@@H]2CC[C@]2(C)C=CC[C@@H]12`, the Potency entry was “inactive”.

For the compound `CC(=O)[C@H]1CC[C@H]2[C@@H]3C=CC4=CC(=O)CC[C@@]4(C)[C@H]3CC[C@]12C`, the Potency result was “inactive”.

For `CN1C(=O)C[C@@H](C(=O)N[C@@H](Cc2cnc[nH]2)C(=O)N2CCC[C@H]2C(N)=O)NC1=O`, the Potency entry is “inactive”.

On to `CC12CCC(C[N+](C)(CCC[N+](C)(C)C)C1)C2(C)C` (stereo not given), for which the Potency entry was “inactive”.

Take `O=C(Nc1ccc(O)cc1)c1ccccc1O`: the Potency result was “inactive”.

As for `O=C1CCC(=O)N1CO`, the Potency entry is “inactive”.

Consider `COc1ccc(C(=O)CCC(=O)O)c2ccccc12`, for which the Potency entry is “inactive”.

For `S=C=Nc1ccc(N=C=S)cc1`, the Potency result was “inactive”.

On to `CC(C)OC(=O)Nc1ccc2nc(-c3cscn3)[nH]c2c1`, for which the Potency result is “inactive”.

In the case of `COc1cc(S(C)=O)ccc1-c1nc2ncccc2[nH]1` (stereo not given), the Potency result was “inactive”.

The values above are taken from PubChem BioAssay (NCATS).
